Bioassay records as filed in PubChem BioAssay.
Beta cell apopt: blocks beta cell apoptosis; INS-1E cytokine-induced death, ATP luminescence, 48 h; percent of positive-control rescue, neutral wells zero; protection from apoptosis, % (no concentration beside the values); 0.8% of 300,000 active;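 active means Every replicate reaches about 75%, or at least half do and their mean reaches it too, limit read from the data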;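 further: 0% = cytokine-treated negative control wells and 100% = positive control rescue; higher means more ATP so stronger rescue from cytokine killing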
Mdm2 MdmX PPI: disrupts the human Mdm2-MdmX interaction | O15151+Q00987 | SaOS-2 split-luciferase Mdm2/MdmX complementation, luminescence | inhibition, % at 8 µM | 3% of 330,000 active;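 active means inhibition of at least 50% at 8 µM in the primary screen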
Target sequence (O15151 whole entry, looked up): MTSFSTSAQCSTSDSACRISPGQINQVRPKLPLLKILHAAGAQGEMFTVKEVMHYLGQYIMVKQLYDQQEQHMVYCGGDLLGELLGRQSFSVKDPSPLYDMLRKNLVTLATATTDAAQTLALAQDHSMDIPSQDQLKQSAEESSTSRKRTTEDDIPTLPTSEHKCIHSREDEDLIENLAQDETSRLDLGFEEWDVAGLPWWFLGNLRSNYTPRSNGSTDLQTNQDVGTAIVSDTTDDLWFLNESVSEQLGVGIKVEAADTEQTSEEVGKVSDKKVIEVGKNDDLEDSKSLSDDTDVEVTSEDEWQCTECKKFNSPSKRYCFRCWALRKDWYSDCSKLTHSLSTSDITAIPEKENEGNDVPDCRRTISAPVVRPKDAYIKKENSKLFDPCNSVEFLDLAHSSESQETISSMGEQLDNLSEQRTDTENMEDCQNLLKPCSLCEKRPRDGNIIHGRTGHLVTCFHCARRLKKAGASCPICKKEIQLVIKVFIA
Target sequence (Q00987 whole entry, looked up): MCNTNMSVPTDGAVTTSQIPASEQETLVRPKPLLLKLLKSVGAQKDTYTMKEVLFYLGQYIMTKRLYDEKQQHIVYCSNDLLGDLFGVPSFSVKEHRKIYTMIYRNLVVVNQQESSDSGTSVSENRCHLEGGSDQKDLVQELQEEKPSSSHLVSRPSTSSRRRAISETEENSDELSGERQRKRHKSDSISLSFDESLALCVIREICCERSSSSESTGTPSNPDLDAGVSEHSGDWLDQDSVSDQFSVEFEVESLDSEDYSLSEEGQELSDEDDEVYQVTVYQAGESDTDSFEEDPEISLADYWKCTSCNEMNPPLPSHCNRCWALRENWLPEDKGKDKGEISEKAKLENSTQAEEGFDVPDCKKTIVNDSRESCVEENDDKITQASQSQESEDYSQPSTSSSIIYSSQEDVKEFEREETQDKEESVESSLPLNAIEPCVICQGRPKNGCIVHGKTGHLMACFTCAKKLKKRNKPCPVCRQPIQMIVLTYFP
697 NFkB inh: inhibitors of the PMA/ionomycin-induced NF-kB reporter in 697 B cells. AID 435022. 697 B-cell NF-kB luciferase reporter, 16 h. 0.33% of 330,000 active. inhibition, % at 4 µM; in the data active means inhibition above about 35%
Jurkat NFkB inh: inhibitors of the PMA/ionomycin-induced NF-kB reporter in Jurkat cells | inhibition, % at 4 µM | PMA/ionomycin-induced NF-kB luciferase reporter, luminescence | AID 435003 | 0.53% of 330,000 active; in the data active means inhibition above about 50%
Gli-Sufu antag: blocks Gli-Sufu signaling in a luciferase reporter; Sufu-KO-LIGHT fibroblasts, Gli luciferase reporter luminescence; inhibition, % at 5 µM; 0.74% of 340,000 active; AID 588413;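 active means inhibition above about 55%, limit read from the data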;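 further: 0% = DMSO-treated cells and 100% = wells with medium but no cells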
CSC inhib: cancer stem cell inhibition. cancer stem cell-like cells viability, luminescence. inhibition, % at 7.5 µM. 1.1% of 300,000 active; in the data active means inhibition above about 75%; tested in HMLE shEcad cells
Mdm2 MdmX conf: human Mdm2/MdmX binding inhibition, confirmed; shares compounds with Mdm2 MdmX PPI; luminescent assay; inhibition, % at 8 µM; 55% of 10,000 active; in the data active means inhibition above about 40%
Full FLuc ctr: full-length luciferase inhibition in Mdm2/MdmX counter-screen. 77% of 6,200 active. inhibition, % at 8 µM. AID 504607. shares compounds with Mdm2 MdmX PPI. SaOS-2 full-length luciferase counterscreen, luminescence;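 active means mean inhibition at 8 µM reaching about 37%, which flags the compound as non-specific, limit read from the data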;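 further: p53-null SaOS-2 cells with luciferase driven by a doxycycline-inducible promoter; compound on cells about two nights before reading with doxycycline added after day one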
Starred values were filed as active, the others as inactive; . = no result shown. Shown are actives, neighbours in structure and some others; about 4.5% of the full set was active somewhere.

SMILES | Beta cell apopt | Mdm2 MdmX PPI | 697 NFkB inh | Jurkat NFkB inh | Gli-Sufu antag | CSC inhib | Mdm2 MdmX conf | Full FLuc ctr
Cc1oc(-c2cccc3ccccc23)nc1CN1CCN(c2ncnc3ccccc23)CC1 | 7.2 | 15.2 | -25.4 | 13.9 | 13.6 | 12.1 | . | .
CCc1c(-c2ccccc2)nc2sc3c(c2c1N)CCCC3 | 14.3 | 72.2* | -59.2 | -51.8 | -16.4 | 7.0 | -18.8 | .
CCN(C[C@H]1N[C@@](CC)(C(=O)OC)[C@H]2C(=O)N(Cc3ccccc3)C(=O)[C@@H]12)C(=O)Nc1ccc(Cl)cc1 | . | 60.4* | -8.5 | -2.9 | 4.7 | . | 62.0* | 58.0*
CC(=O)NS(=O)(=O)c1ccc(NC(=O)c2cc(-c3cccs3)nc3ccccc23)cc1 | 0.9 | 16.8 | 4.9 | 1.9 | -3.4 | -1.2 | . | .
Cc1cc(C)nc(NC(=NCCc2c[nH]c3ccccc23)NC(=O)Nc2ccc(Cl)c(Cl)c2)n1 | 8.6 | 34.1 | 19.9 | -2.7 | 20.5 | 8.3 | . | .
COC(=O)[C@@]1(C)[C@H]2C(=O)N(Cc3ccccc3)C(=O)[C@H]2[C@H]2CN=C(SCc3ccc(C#N)cc3)N21 | . | 70.7* | -15.7 | . | -3.8 | . | 69.8* | 51.4*
COc1ccccc1N=c1oc2c(OC)cccc2cc1C(=O)NCc1ccco1 | -1.3 | 50.6* | -3.6 | -5.4 | 9.1 | -17.4 | 3.5 | .
COc1ccc(C(=O)Oc2cc3c4c(c2)C(C)=CC(C)(C)N4C(=O)C3=O)cc1OC | 9.4 | 67.0* | 20.8 | 21.0 | -18.9 | 11.5 | 23.9 | .
COc1ccc(-c2oc3ncnc(NCCCN(C)C)c3c2-c2ccc(OC)cc2)cc1 | 8.4 | 96.6* | -21.4 | 32.4 | 10.9 | 9.4 | 42.0* | 28.6
CC(C)N1C(=O)/C(=C/c2nc3ccccc3c(=O)n2-c2ccccc2)c2ccccc21 | 24.0 | 77.8* | -27.5 | 8.4 | 12.1 | 66.1 | 53.8* | 36.6*
O=C(COC(=O)COc1cccc(C(F)(F)F)c1)NC(=O)NC1CCCCC1 | -9.5 | -12.6 | -3.1 | -1.1 | -12.1 | -6.9 | . | .
COc1ccc(-c2nc3ccccc3[nH]2)cc1 | . | -66.6 | -156.7 | -59.4 | -97.1 | . | . | .
Cc1cccc(-n2nc3c([n+]2[O-])CCc2nonc2-3)c1C | -4.9 | -3.6 | -8.1 | 5.8 | 0.8 | -4.9 | . | .
Cc1cc(-c2ccccc2)nc2cc(C(=O)N(Cc3ccccc3)Cc3ccccc3)nn12 | 19.2 | 50.6* | -16.1 | 18.8 | -0.4 | 82.9* | 0.6 | .
COC(=O)[C@@]12CCCCN1[C@H](c1ccc(-c3ccc(OC)cc3)c(OC)c1)[C@@H]1C(=O)N(C)C(=O)[C@@H]12 | -12.3 | 29.2 | -147.8 | -128.3 | 2.3 | -0.5 | . | .
O=[N+]([O-])c1cc(C(F)(F)F)cc([N+](=O)[O-])c1NCCNC(=S)Nc1cccc(F)c1 | -0.9 | 44.3 | -1.6 | 12.9 | -12.2 | 12.1 | . | .
CN1CCN(c2ccc(Nc3ccnc4cc(Cl)ccc34)cc2)CC1 | 11.1 | 77.5* | 8.3 | -14.8 | 39.3 | 30.0 | 39.6 | 50.9*
CCc1nc(N2CCN(C(=O)CCl)CC2)c2c3c(sc2n1)CC(C)CC3 (stereo not drawn) | 17.2 | 100.3* | 20.2 | 13.7 | 10.9 | 16.6 | 10.9 | .
COc1cccc(C(=O)Oc2cc3c4c(c2)C(C)=CC(C)(C)N4C(=O)C3=O)c1 | 36.6 | 66.5* | -2.1 | 21.3 | -3.4 | 6.7 | 49.8* | 44.5*
NC(=O)[C@H]1CC2(CC(c3cccc(NC(=O)COc4ccc(Cl)cc4)c3)=NO2)CN1C(=O)CC(c1ccccc1)c1ccccc1 (stereo partly drawn) | 13.4 | 53.7* | 5.3 | 10.2 | 8.5 | -8.1 | 23.6 | .
O=c1nc2cccc3c2=c(/c1=C(\O)c1ccccc1)c1ccccc1c3=O | 1.9 | 51.7* | 17.5 | 8.8 | 0.1 | 1.9 | 27.9 | .
O=C(Cn1cnc2ccccc2c1=O)Nc1ccc(S(=O)(=O)N2CCOCC2)cc1 | . | 11.2 | 8.8 | -6.9 | -8.7 | 2.0 | . | .
Cc1ccnc(N/C=C(\C#N)c2nc(-c3cccc(Br)c3)cs2)c1 | -14.5 | 53.4* | -5.7 | 2.7 | 1.6 | 15.9 | -4.7 | .
O=C(NCCCn1ccnc1)Nc1ccc2c(c1)OCO2 | 0.4 | 0.2 | -1.6 | -28.1 | -17.1 | 6.2 | . | .
O=C(Cn1cnc2cc([N+](=O)[O-])ccc2c1=O)Nc1cccc(S(=O)(=O)N2CCOCC2)c1 | 5.7 | 61.4* | 4.3 | 8.5 | 8.7 | 0.1 | 7.9 | .
CC(=O)Nc1nccc(-c2cc(-c3ccccc3)no2)n1 | -4.7 | -43.6 | -36.9 | -59.6 | -50.8 | 22.3 | . | .
COc1ccc(C(=O)Cn2c(=N)n(C)c3ccccc32)cc1 | . | -75.8 | -199.4 | -123.8 | -37.0 | -6.4 | . | .
